# Laboratory results: PubChem BioAssay (EPA / NIEHS)
# “And” between values parts separate entries of the source, which are not always exact repeats. Identical values can stand only once. The source holds several records for some structures; these can differ, active in one and inactive in another. The source made the active and inactive calls. How the source made its calls: active means hit-call score of the fitted dose curve at least 0.9, where 1 is the maximum; inactive means score below 0.9.
# Key:
# [1] = read-out: Monokine induced gamma interferon (MIG), CXCL9 (gene 4283); test: BSK_3C_MIG: BioMAP Diversity Plus: 3C Assay for Monokine induced gamma interferon (MIG) Biomarker Activity (AID 2283021); conditions: primary human endothelial cells (HUVEC); actives raise or lower the signal;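 on AC50: MIG protein level measured by immunoassay in the treated endothelial cultures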
# How it was run: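 HUVEC primary endothelial cultures dosed with chemical; MIG quantified by ELISA at 24 h. Data fitted bidirectionally against DMSO control, with parallel SRB total-protein staining for cytotoxicity.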
# [2] = BSK_3C_SRB: Viability Assessment in the BioMAP Diversity Plus: 3C Assay (AID 2283023); conditions: primary human endothelial cells (HUVEC);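 further: cells read 24 h after compound dosing; fitted both ways against DMSO so a hit may be signal rise or drop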
# How it was run: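 HUVEC, 24 h post-dose; 10% TCA fix, 0.1% SRB stain, A560 nm. Bidirectional curve fit vs DMSO negative control.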
# [3] = read-out: Matrix Metallopeptidase 1 (MMP1), MMP1 (gene 4312); test: BSK_BE3C_MMP1: BioMAP Diversity Plus: BE3C Assay for Matrix Metallopeptidase 1 (MMP1) Biomarker Activity (AID 2283024); conditions: primary human bronchial epithelial cells; actives raise or lower the signal
# How it was run: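 Human primary bronchial epithelial cells (BE3C system) dosed for 24 h; MMP-1 quantified by ELISA. Bidirectional fit against DMSO; cytotoxicity tracked in parallel cultures by SRB total-protein staining.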
# [4] = BSK_3C_Vis: BioMAP Diversity Plus: 3C Assay for Morphology Visualization (AID 2283025); conditions: primary human endothelial cells (HUVEC);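 further: fitted both ways so gain or loss versus DMSO counts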;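 on AC50: light microscopy image of cell morphology used as background control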
# How it was run: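 Human umbilical vein endothelial cell morphology was inspected by light microscopy 24 h after chemical dosing; scored bidirectionally relative to DMSO.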
# [5] = BSK_4H_SRB: Viability Assessment in the BioMAP Diversity Plus: 4H Assay (AID 2283027); conditions: primary human endothelial cells (HUVEC);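 further: cells exposed to compound for 24 h before staining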;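 on AC50: curves fitted both ways versus DMSO so AC50 may be loss or gain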
# How it was run: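 Absorbance at 560 nm of SRB-stained total protein served as the viability read-out in confluent primary human umbilical vein endothelium 24 h after chemical treatment. Curves were fitted bidirectionally against DMSO as negative control.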
# [6] = BSK_BE3C_SRB: Viability Assessment in the BioMAP Diversity Plus: BE3C Assay (AID 2283028); conditions: primary human bronchial epithelial cells;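 on AC50: fitted both ways so AC50 may mark signal gain or loss versus DMSO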
# How it was run: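 Primary human bronchial epithelium; chemical dosing, 24 h; 10% TCA fix, 0.1% SRB stain, A560; bidirectional fit vs DMSO baseline.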
# [7] = read-out: Thrombomodulin, THBD (gene 7056); test: BSK_3C_Thrombomodulin: BioMAP Diversity Plus: 3C Assay for Thrombomodulin Biomarker Activity (AID 2283029); conditions: primary human endothelial cells (HUVEC); actives raise or lower the signal
# How it was run: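 Human umbilical vein endothelial cells were exposed to chemicals for 24 h; cell-surface thrombomodulin quantified by ELISA, with bidirectional fitting against DMSO baseline.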
# [8] = read-out: Pselectin, SELP (gene 6403); test: BSK_4H_Pselectin: BioMAP Diversity Plus: 4H Assay for Pselectin Biomarker Activity (AID 2283026); conditions: primary human endothelial cells (HUVEC); actives raise or lower the signal
# How it was run: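 Primary human umbilical vein endothelial cells were treated 24 h, and cell-surface P-selectin was then quantified by ELISA. Bidirectional fit versus DMSO; cytotoxicity checked in parallel cultures by SRB total-protein staining.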
# [9] = read-out: Vascular endothelial growth factor receptor 2 (Homo sapiens) (UniProt P35968); test: BSK_4H_VEGFRII: BioMAP Diversity Plus: 4H Assay for Vascular endothelial growth factor receptor 2 (VEGFR2) Biomarker Activity (AID 2283031); conditions: primary human endothelial cells (HUVEC); actives raise or lower the signal;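 on AC50: cell-surface VEGFR2 protein level quantified by ELISA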
# How it was run: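 HUVEC (human primary), 4H system; 24 h post-dose; VEGFRII by ELISA; bidirectional curve fit vs DMSO baseline; gain or loss of signal scored.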
# [10] = read-out: Urokinase-type plasminogen activator receptor (uPAR), PLAUR (gene 5329); test: BSK_4H_uPAR: BioMAP Diversity Plus: 4H Assay for Urokinase-type plasminogen activator receptor (uPAR) Biomarker Activity (AID 2283030); conditions: primary human endothelial cells (HUVEC); actives raise or lower the signal
# How it was run: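 HUVEC, 24 h post-dose; uPAR by ELISA; bidirectional fit vs DMSO baseline.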
smiles,measurement,setting,value
CC(=O)[C@H]1CC[C@H]2[C@@H]3CCC4=CC(=O)CC[C@]4(C)[C@H]3CC[C@]12C,outcome,[1],inactive
same,AC50,[2],6.1 µM (active)
same,AC50,[3],7.49 µM (active)
same,AC50,[4],9.8 µM (active)
same,outcome,[5],inactive
same,outcome,[6],inactive
same,outcome,[7],inactive
C[C@]12CC[C@@H]3c4ccc(O)cc4C[C@@H](CCCCCCCCCS(=O)CCCC(F)(F)C(F)(F)F)[C@H]3[C@@H]1CC[C@@H]2O (stereo partly specified),outcome,[1],inactive
same,AC50,[2],3.51 µM (active)
same,AC50,[3],0.907 µM (active)
same,outcome,[4],inactive
same,outcome,[8],inactive
same,outcome,[5],inactive
same,outcome,[6],inactive
same,outcome,[7],inactive
same,outcome,[9],inactive
COC(=O)CSc1cc(N=c2sc(=O)n3n2CCCC3)c(F)cc1Cl,outcome,[1],inactive
same,outcome,[2],inactive
same,outcome,[3],inactive
same,outcome,[4],inactive
same,outcome,[8],inactive
same,outcome,[5],inactive
same,outcome,[6],inactive
same,AC50,[7],1.21 µM (active)
same,outcome,[10],inactive
same,outcome,[9],inactive
N#CSCSc1nc2ccccc2s1,AC50,[1],11 µM (active) and 11.9 µM (active)
same,AC50,[2],5.31 µM (active) and 5.24 µM (active)
same,AC50,[3],7.12 µM (active) and 11.3 µM (active)
same,AC50,[4],4.4 µM (active) and 4.82 µM (active)
same,AC50,[5],3.51 µM (active) and 10.6 µM (active)
same,AC50,[6],5.15 µM (active)
same,outcome,[6],inactive
same,AC50,[7],35.8 µM (active)
same,outcome,[7],inactive
same,AC50,[9],5.06 µM (active) and 5.42 µM (active)
COc1c(Cl)ccc(Cl)c1C(=O)O,outcome,[1],inactive
same,outcome,[2],inactive
same,outcome,[3],inactive
same,outcome,[4],inactive
same,outcome,[5],inactive
same,outcome,[6],inactive
same,outcome,[7],inactive
CCN(CC)C(=O)c1cccc(C)c1,outcome,[1],inactive
same,outcome,[2],inactive
same,outcome,[3],inactive
same,outcome,[4],inactive
same,outcome,[8],inactive
same,outcome,[5],inactive
same,outcome,[6],inactive
same,outcome,[7],inactive
same,outcome,[9],inactive
CC(C)(C)[C@@H](O)[C@@H](Cc1ccc(Cl)cc1)n1cncn1,outcome,[1],inactive
same,outcome,[2],inactive
same,outcome,[3],inactive
same,AC50,[4],39 µM (active)
same,outcome,[8],inactive
same,outcome,[5],inactive
same,outcome,[6],inactive
same,outcome,[7],inactive
same,outcome,[9],inactive
CC(C)(c1ccc(O)cc1)c1ccc(O)cc1,outcome,[1],inactive
same,AC50,[2],14.2 µM (active)
same,outcome,[2],inactive
same,outcome,[3],inactive
same,AC50,[4],39.6 µM (active) and 20 µM (active)
same,outcome,[4],inactive
same,outcome,[5],inactive
same,AC50,[6],24 µM (active)
same,outcome,[6],inactive
same,outcome,[7],inactive
same,outcome,[10],inactive
same,outcome,[9],inactive
COc1nc(C)nc(NC(=O)NS(=O)(=O)c2ccccc2OCCCl)n1,outcome,[1],inactive
same,outcome,[2],inactive
same,outcome,[3],inactive
same,outcome,[4],inactive
same,outcome,[5],inactive
same,outcome,[6],inactive
same,outcome,[7],inactive
same,outcome,[10],inactive
same,outcome,[9],inactive
C#CCOC(=O)[C@@H](C)Oc1ccc(Oc2ncc(Cl)cc2F)cc1,outcome,[1],inactive
same,outcome,[2],inactive
same,outcome,[3],inactive
same,outcome,[4],inactive
same,outcome,[8],inactive
same,outcome,[5],inactive
same,outcome,[6],inactive
same,outcome,[7],inactive
same,outcome,[10],inactive
same,outcome,[9],inactive
CN(C)C(=O)Nc1ccc(Cl)c(Cl)c1,outcome,[1],inactive
same,outcome,[2],inactive
same,outcome,[3],inactive
same,outcome,[4],inactive
same,outcome,[8],inactive
same,outcome,[5],inactive
same,outcome,[6],inactive
same,outcome,[7],inactive
same,outcome,[9],inactive
CCCOC(=O)c1ccc(C(=O)OCCC)nc1,outcome,[1],inactive
same,outcome,[2],inactive
same,outcome,[3],inactive
same,outcome,[4],inactive
same,outcome,[8],inactive
same,outcome,[5],inactive
same,outcome,[6],inactive
same,outcome,[7],inactive
same,outcome,[10],inactive
same,outcome,[9],inactive
CCCN(CCC)c1c([N+](=O)[O-])cc(C(F)(F)F)c(N)c1[N+](=O)[O-],AC50,[1],31.7 µM (active)
same,AC50,[2],30.6 µM (active)
same,outcome,[3],inactive
same,AC50,[4],16.3 µM (active)
same,AC50,[5],31.5 µM (active)
same,AC50,[6],16.4 µM (active)
same,AC50,[7],2.15 µM (active)
same,AC50,[10],33.1 µM (active)
same,AC50,[9],32.3 µM (active)
COC(=O)c1ccccc1S(=O)(=O)NC(=O)Nc1nc(OC(F)F)cc(OC(F)F)n1,outcome,[1],inactive
same,outcome,[2],inactive
same,outcome,[3],inactive
same,outcome,[4],inactive
same,outcome,[8],inactive
same,outcome,[5],inactive
same,outcome,[6],inactive
same,outcome,[7],inactive
same,outcome,[9],inactive
COC(=O)c1cccc(C)c1S(=O)(=O)NC(=O)Nc1nc(OCC(F)(F)F)nc(N(C)C)n1,outcome,[1],inactive
same,outcome,[2],inactive
same,outcome,[3],inactive
same,outcome,[4],inactive
same,outcome,[5],inactive
same,outcome,[6],inactive
same,outcome,[7],inactive
same,outcome,[10],inactive
same,outcome,[9],inactive
O=C(c1ccccc1)C1CCCCC1,outcome,[1],inactive
same,outcome,[2],inactive
same,outcome,[3],inactive
same,outcome,[4],inactive
same,outcome,[8],inactive
same,outcome,[5],inactive
same,outcome,[6],inactive
same,outcome,[7],inactive
same,outcome,[9],inactive
CCCOC(=O)NCCCN(C)C,outcome,[1],inactive
same,outcome,[2],inactive
same,outcome,[3],inactive
same,outcome,[4],inactive
same,outcome,[8],inactive
same,outcome,[5],inactive
same,outcome,[6],inactive
same,outcome,[7],inactive
same,outcome,[9],inactive
OB(O)O,outcome,[1],inactive
same,outcome,[2],inactive
same,outcome,[3],inactive
same,outcome,[4],inactive
same,outcome,[8],inactive
same,outcome,[5],inactive
same,outcome,[6],inactive
same,outcome,[7],inactive
same,outcome,[9],inactive
COC(=O)c1ccc(CNS(C)(=O)=O)cc1S(=O)(=O)NC(=O)Nc1nc(OC)cc(OC)n1,outcome,[1],inactive
same,outcome,[2],inactive
same,outcome,[3],inactive
same,outcome,[4],inactive
same,outcome,[8],inactive
same,outcome,[5],inactive
same,outcome,[6],inactive
same,outcome,[7],inactive
same,outcome,[9],inactive
CCSC(=O)N(CC(C)C)CC(C)C,outcome,[1],inactive
same,outcome,[2],inactive
same,outcome,[3],inactive
same,outcome,[4],inactive
same,outcome,[5],inactive
same,outcome,[6],inactive
same,outcome,[7],inactive
same,outcome,[10],inactive
same,outcome,[9],inactive
S=C(S)NCCNC(=S)S.[Mn+2].[S-]C([S-])=NCCN=C([S-])[S-].[Zn+2],outcome,[1],inactive
same,outcome,[2],inactive
same,AC50,[3],1.34 µM (active)
same,outcome,[3],inactive
same,outcome,[4],inactive
same,outcome,[5],inactive
same,outcome,[6],inactive
same,outcome,[7],inactive
same,outcome,[10],inactive
same,outcome,[9],inactive
Oc1ccc(C(c2ccc(O)cc2)C(Cl)(Cl)Cl)cc1,AC50,[1],30.7 µM (active)
same,AC50,[2],16.4 µM (active)
same,AC50,[3],33.1 µM (active)
same,AC50,[4],29.4 µM (active)
same,AC50,[5],19.3 µM (active)
same,AC50,[6],30.2 µM (active)
same,AC50,[7],6.1 µM (active)
same,AC50,[10],31.4 µM (active)
CCOC(=O)COc1cc(-n2ncc(C(F)(F)F)c(C)c2=O)c(F)cc1Cl,outcome,[1],inactive
same,outcome,[2],inactive
same,outcome,[3],inactive
same,outcome,[4],inactive
same,outcome,[8],inactive
same,outcome,[5],inactive
same,outcome,[6],inactive
same,outcome,[7],inactive
same,outcome,[9],inactive
CCNc1nc(N)nc(Cl)n1,outcome,[1],inactive
same,outcome,[2],inactive
same,outcome,[3],inactive
same,outcome,[4],inactive
same,outcome,[5],inactive
same,outcome,[6],inactive
same,outcome,[7],inactive
same,outcome,[10],inactive
same,outcome,[9],inactive
CCOC(=O)NCCOc1ccc(Oc2ccccc2)cc1,outcome,[1],inactive
same,AC50,[2],20 µM (active)
same,outcome,[3],inactive
same,AC50,[4],39 µM (active)
same,outcome,[8],inactive
same,outcome,[5],inactive
same,outcome,[6],inactive
same,outcome,[7],inactive
same,outcome,[9],inactive
CCC(C)OC(=O)N1CCCCC1CCO (stereo unspecified),outcome,[1],inactive
same,outcome,[2],inactive
same,outcome,[3],inactive
same,outcome,[4],inactive
same,outcome,[8],inactive
same,outcome,[5],inactive
same,outcome,[6],inactive
same,outcome,[7],inactive
same,outcome,[10],inactive
same,outcome,[9],inactive
O=C(O)C1(C(=O)Nc2ccc(Cl)cc2Cl)CC1,outcome,[1],inactive
same,outcome,[2],inactive
same,outcome,[3],inactive
same,outcome,[4],inactive
same,outcome,[8],inactive
same,outcome,[5],inactive
same,outcome,[6],inactive
same,outcome,[7],inactive
same,outcome,[10],inactive
same,outcome,[9],inactive
COCCO,outcome,[1],inactive
same,outcome,[2],inactive
same,outcome,[3],inactive
same,outcome,[4],inactive
same,outcome,[5],inactive
same,outcome,[6],inactive
same,outcome,[7],inactive
same,outcome,[10],inactive
